From PubChem BioAssay AID2729 (National Center for Advancing Translational Sciences (NCATS), 2010)
The list shows a part of the results. Inconclusive results are not listed. Active and inactive are the calls of the source. Calls come from the whole dose curve; as a rule, active = well fitted inhibition curve with a large enough effect; inconclusive = small, poorly fitted or top-dose-only effect, or effect the other way; inactive = flat fitted curve, though single readings scatter.

test: High Content Assay for Compounds that inhibit the Assembly of the Perinucleolar Compartment: WI-38 Cytotoxicity; conditions: WI-38 normal lung fibroblasts, ATPLite luminescence ATP viability, 24 h; series mostly up to 46.1 µM
Excerpt: High Content Assay for Compounds that inhibit the Assembly of the Perinucleolar Compartment
NIH Chemical Genomics Center [NCGC]
NIH Molecular Libraries Probe Centers Network [MLPCN]
Assay Submitter (PI): Sui Huang, Northwestern University, Feinberg School of Medicine, Cell and Molecular Biology, Chicago, Illinois.
The perinucleolar compartment (PNC) is a non-membrane-bound nuclear subdomain that is associated with but structurally distinct from the nucleolus. The PNC is a heritable trait, in which the number of PNCs per cell in daughter cells often mimics that of their mother cells. The PNC is heterogeneous in shape, is stable through interphase, disassembles during mitosis, and reassembles in early G1. The PNC is concentrated with newly synthesized RNA polymerase III (pol III) RNAs (MRP RNA, RNAse P H1 RNA, hY RNAs[hY1, 2, 5], Alu RNA, and SRP [7SL] RNA) and RNA binding proteins (nucleolin, PTB, CUG-BP, KSRP, Raver1, Raver2, and Rod).
Extensive in vitro studies have shown that the PNC is unique to tumor cells and preferentially forms in tumor cells derived from solid tissues. Examination of cancer cell lines from various origins and malignant capacities has shown that PNC prevalence correlates with the malignancy of tumors and has the potential to be developed as a pan-cancer prognostic marker.
Although the PNC is associated with a DNA locus and a handful of components have been identified, much remains to be investigated regarding the structure and function of the PNC and its mechanistic link to cancer. We have previously shown that PNC prevalence reduction is a valid strategy to identify compounds that can be used to study the structure and function of the PNC. It is necessary, however, to create a screening platform that is able to test a large number of compounds in an automated fashion. Here we report the development and robustness of an automated whole-cell phenotypic image-based screening assay that is capable of identifying such compounds.
We conducted a followup assay to measure the effect of the lead candidates on cell health in a non-metastatic line, WI-38, by measuring ATP levels (ATPLite).
1. Cells at a density of 75-90% confluency in T175 flasks were harvested using 7 ml TrypLE Express cell dissociation reagent. After dissociation (5 minutes room temperature incubation) 10 ml of complete media was added to the TrypLE/cell suspension. The liquid was transferred to a 50 ml Conical tube and cells were pelleted at 1000 RPM for 5 min. Supernatant was removed and cells were resuspended to a final density of 150-200 cells/ul in complete media.
2. Cells were plated in 5 ul volume (2000 cells/well) into 1536 well White solid bottom plates and allowed to recover and adhere at 37 C in a humidified 5% CO2 incubator for 4 hours.
3. After 4 hour incubation, compound libraries (23 nl of 12.5 uM in columns 5-48) were transferred to the plates in duplicate using a 1536 well pintool. Camptothecin positive control (59 uM final) was added to column 2 and 1:3 dilutions of camptothecin was added to column 3. DMSO negative controls were present in columns 1 and 4.
4. After a 24 hour incubation in the 37 C incubator, all wells were treated with 3 ul of ATPLite reagent using a multidrop combi dispenser (ThermoFisher). Bubbles that formed during dispensing were removed by spinning the plates for 1 minutre at 1500 RPM on a table top centrifuge.
5. Luminescencent signal was detected on a Viewlux CCD based imager (PerkinElmer) with a clear filter and a 30 second integration time.
The WI-38 normal human fetal lung fibroblast cell line was provided by Sui Huang of Northwestern University. The media and cell culture reagents were purchased from Invitrogen (Carlsbad, CA), ATPLite came from PerkinElmer.

| Compound | outcome |
| --- | --- |
| Cn1c2ccccc2c(=O)c2c(=O)n(Cc3ccco3)c(COc3ccccc3)nc21 | inactive |
| CCOC(=O)c1c(-c2cccc(C)c2)csc1NC(=O)c1c(-c2ccccc2)noc1C | inactive |
| N=c1c2c(-c3ccccc3)c(-c3ccccc3)n(Cc3ccccc3)c2ncn1CCCO | inactive |
| COC(=O)C1=C(C)N(c2ccc(Br)cc2)C(=O)/C1=C\c1ccco1 | inactive |
| COC(=O)c1ccc(CSc2ccccc2C)o1 | inactive |
| CC1(c2cccc([N+](=O)[O-])c2)CC(C)(C)N(C(=O)c2ccccc2)c2ccccc21 (stereo unspecified) | inactive |
